# Bioassay records as filed in PubChem BioAssay.
# In the library only some 6.3% were active in any assay of this set; here they are far more common.
# S2 tox: viability counter-screen for ATXN expression inhibitors. actives 0.49% (n = 400,000). AID 651635. S2 cells (HEK-293 line with an ATXN2-luciferase reporter) viability, CellTiter-Fluor protease fluorescence, 24 h. Potency, µM (doses to about 56.7 µM), most hits filed as cytotoxic; further: nearly all actives have a fitted effect of over 40% in size
# RORg inh: inhibitors of mouse ROR gamma transcriptional activity. P51450. Drosophila S2 Gal4-RORgamma UAS-luciferase reporter, 20 h. Potency, µM (highest dose often 53.6 µM), for the others: top-dose activity change, negative = inhibition, usual class: inhibitors. actives 5.4% (n = 310,000); further: on the % scale 0 is the no-effect control and ±100 the full control effect; nearly all actives have a fitted effect of over 60% in size
# Target sequence (P51450 whole entry, looked up, the tested form may be a part): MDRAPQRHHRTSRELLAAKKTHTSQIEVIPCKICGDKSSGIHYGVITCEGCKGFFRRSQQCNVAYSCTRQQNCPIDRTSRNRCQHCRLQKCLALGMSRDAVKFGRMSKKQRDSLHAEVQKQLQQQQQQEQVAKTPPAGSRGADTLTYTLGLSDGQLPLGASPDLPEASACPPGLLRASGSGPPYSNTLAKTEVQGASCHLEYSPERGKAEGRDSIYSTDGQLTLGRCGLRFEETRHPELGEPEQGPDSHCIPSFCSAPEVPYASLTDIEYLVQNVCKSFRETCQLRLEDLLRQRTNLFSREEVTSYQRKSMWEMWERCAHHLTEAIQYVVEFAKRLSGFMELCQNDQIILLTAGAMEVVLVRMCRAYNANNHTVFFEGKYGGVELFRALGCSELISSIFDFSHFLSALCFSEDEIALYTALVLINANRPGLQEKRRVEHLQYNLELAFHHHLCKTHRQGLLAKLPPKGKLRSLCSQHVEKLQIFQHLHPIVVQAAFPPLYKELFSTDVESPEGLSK
#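 Drosophila S2 cells stably expressing Gal4-DBD/mouse RORγ fusion under metallothionein promoter plus UAS-luciferase; compound 1 h, then 700 uM CuSO4 induction for 20 h at ambient temperature; inhibition read as reduced luminescence.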
# ATXN2 expr inh: reduces ATXN2 reporter expression in HEK-293 cells; Potency, µM (series often up to 57 µM), inactives show at the highest dose activity change, negative = inhibition, actives largely listed as inhibitors; HEK-293 ATXN2-luciferase reporter, luminescence, 24 h; actives 0.72% (n = 360,000); AID 1745845; further: on the % scale 0 is the no-effect control and ±100 the full control effect; nearly all actives have a fitted effect of over 55% in size
#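 qHTS (up to 57 uM final) was run with 24 h compound exposure of reporter cells at 37 °C. Each well was multiplexed: SteadyGlo luminescence measured ATXN2-luciferase expression after a fluorogenic Gly-Phe-AFC viability readout (25 uM final).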
# TGFb SMAD3 inh: TGF-b pathway inhibition; HepG2 CAGA-GFP TGF-b/SMAD3 reporter, GFP fluorescence, 18 h; TGF-beta stimulated, 500 pg/mL final; Potency, µM (doses to about 46.1 µM), inactives show at the highest dose activity, negative = inhibition, most hits filed as inhibitors; AID 588855; actives 1.2% (n = 410,000); further: on the % scale 0 is the no-effect control and ±100 the full control effect; nearly all actives have a fitted effect of over 65% in size
#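 Using HEPG2 CAGA-GFP reporter cells at 1000 cells/well, we pinned test compounds, stimulated with recombinant TGF-beta (500 pg/mL final) and measured total well GFP after 18 h.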
# HepG2 tox-1: HepG2 cytotoxicity, counter-screen for TGF-b inhibitors; HepG2 CAGA-GFP viability, ATP luminescence, 18 h; Potency, µM (doses to about 46.1 µM), for the others: at the top dose activity change, negative = cytotoxicity, hits mostly cytotoxic; actives 0.76% (n = 410,000); AID 588856
#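 HepG2 CAGA-GFP cells (1000/well, DMEM with 1% FBS) received compound, then TGF-beta at 500 pg/mL final, and were incubated 18 hours at 37 degrees C. Viability was read by CellTiter-Glo luminescence. Media-only wells were set as complete cell-killing and DMSO as no toxicity.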
# VP16 counter: inhibits Gal4-VP16 luciferase reporter, ROR gamma counter-screen. Drosophila S2 Gal4-VP16 UAS-luciferase, luminescence, 20 h. Potency, µM (top dose mostly 53.6 µM), inactives show top-dose activity, negative = inhibition, actives largely listed as inhibitors. actives 3.5% (n = 310,000). AID 2546;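 further: Gal4-VP16 expression switched on by copper sulfate through the metallothionein promoter; on the % scale 0 is the no-effect control and ±100 the full control effect; nearly all actives have a fitted effect of over 50% in size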
# TGFb confirm: TGF-b pathway inhibition, cherry-pick retest; Potency, µM (titrated, usually from 46.1 µM), for the others: at the top dose activity, negative = inhibition, usual class: inhibitors; shares compounds with TGFb SMAD3 inh; HepG2 CAGA-GFP TGF-b reporter, GFP fluorescence, 18 h; cells stimulated with TGF-beta, 500 pg/mL; actives 63% (n = 1,600); further: on the % scale 0 is the no-effect control and ±100 the full control effect; nearly all actives have a fitted effect of over 65% in size
# HepG2 tox-2: HepG2 cytotoxicity, TGF-b inhibitor counterscreen. shares compounds with TGFb SMAD3 inh. HepG2 CAGA-GFP viability, ATP luminescence, 18 h; cells stimulated with TGF-beta, 500 pg/mL. Potency, µM (series often up to 46.1 µM), inactives show top-dose activity, negative = cytotoxicity, hits mostly inhibitors. actives 27% (n = 1,600). AID 720535; further: on the % scale 0 is the no-effect control and ±100 the full control effect; nearly all actives have a fitted effect of over 70% in size
# CCL64 TGFb inh: orthogonal confirmation of TGF-b inhibitors in CCL64 cells; shares compounds with TGFb SMAD3 inh; CCL64 CAGA-GFP reporter, TGF-b stimulated, GFP fluorescence, 18 h; Potency, µM (titrated, usually from 46.1 µM), for inactives: top-dose activity, negative = inhibition, most hits filed as inhibitors; actives 41% (n = 1,600); AID 720536; further: nearly all actives have a fitted effect of over 65% in size
# COP TGFb inh: TGF-b inhibition validated with COP promoter; actives 3% (n = 1,600); Potency, µM (doses to about 46.1 µM), for inactives: top-dose activity, negative = inhibition, usual class: inhibitors; shares compounds with TGFb SMAD3 inh; HepG2 COP-GFP TGF-b reporter, GFP fluorescence, 18 h; cells stimulated by added recombinant TGF-beta; further: nearly all actives have a fitted effect of over 70% in size
# * = called active by the depositor; i = inactive; ? = inconclusive; nt = not tested or not shown; [ ] = remark or other dose. The call rests on the fitted dose curve; in most records, active means well fitted curve in the direction sought with a large enough effect; inconclusive means small, poorly fitted or top-dose-only effect, or another doubt; inactive means no such curve, though single readings can be large; an effect the other way counts as inactive or inconclusive. Potency means the concentration at half of the fitted maximal effect.
SMILES,S2 tox,RORg inh,ATXN2 expr inh,TGFb SMAD3 inh,HepG2 tox-1,VP16 counter,TGFb confirm,HepG2 tox-2,CCL64 TGFb inh,COP TGFb inh
O=C(NCCSc1c(-c2ccccc2)[nH]c2ccccc12)c1ccc(S(=O)(=O)N2CCOCC2)cc1,?,nt,-32%,?,-25%,nt,nt,nt,nt,nt
C=C1C(O)[C@@H]2O[C@]3(CC[C@H](/C=C/C(C)[C@@H]4CC(C)=CC5(O[C@H](C[C@@](C)(O)C(=O)O)CCC5O)O4)O3)CC[C@H]2O[C@@H]1C(O)CC(C)[C@H]1OC2(CCCCO2)CCC1C (stereo partly drawn),?,nt,0.32µM*,0.089µM*,-71%,nt,0.021µM*,0.052µM*,0.082µM*,?
Clc1cccc(N2Cc3cc(-c4ccccc4)ccc3-n3nncc3C2)c1,nt,nt,22µM*,7.9µM*,8.9µM*,nt,21µM*,?,6.5µM*,32%
CC(Cc1ccccc1)NCCn1cnc2c1c(=O)n(C)c(=O)n2C (stereo not drawn),i,nt,1%[116 µM],nt,nt,nt,nt,nt,nt,nt
CC(=O)c1cccc(NC(=O)CSc2ncc3c(n2)-c2cc(Cl)ccc2N(Cc2ccccc2)S3(=O)=O)c1,i,nt,9%,?,-6%,nt,nt,nt,nt,nt
S=C(NCCc1ccccc1)N1Cc2cc(-c3ccccc3)ccc2-n2nncc2C1,?,nt,-26%,?,-1%,nt,nt,nt,nt,nt
S=C(NCCc1ccccc1)N1Cc2cc(N3CCCCC3)ccc2-n2nncc2C1,i,nt,-4%,10µM*,-26%,nt,?,-9%,-30%,2%
O=c1[nH]c(=S)[nH]c(O)c1N=Nc1ccc(-c2ccccc2)cc1[N+](=O)[O-],nt,?,nt,nt,nt,18µM*,nt,nt,nt,nt
O=c1[nH]c(=O)n(CCC2=CCCCC2)c(O)c1/C=N/Nc1ccccc1,i,?,-1%,-6%,-5%,20µM*,nt,nt,nt,nt
CCCN(CCC)c1c([N+](=O)[O-])cc(S(N)(=O)=O)cc1[N+](=O)[O-],50µM*,-42%,50µM*,nt,nt,?,nt,nt,nt,nt
O=C1NCN(c2ccccc2)C12CCN(C(c1ccccc1)c1nnnn1C1CCCC1)CC2 (stereo not drawn),?,nt,-24%,11µM*,-2%,nt,?,2%,21µM*,3%
Cc1ccc(C(=O)N2CC2C)cc1 (stereo not drawn),i,nt,-10%,22%,-21%,nt,nt,nt,nt,nt
COC(=O)C[C@]1(C(=O)OC)CN(C#N)N(c2ccc(Cl)cc2)C12c1ccccc1-c1ccccc12,5.6µM*,5.6µM*,4µM*,4µM*,-106%,3.2µM*,nt,nt,nt,nt
O=[N+]([O-])c1oc2ccc3ccccc3c2c1CCO,?,nt,?,4.5µM*,4%,nt,0.82µM*,1.2µM*,?,7%
O=C(Cl)OCc1ccccc1,nt,-22%,nt,nt,nt,0%,nt,nt,nt,nt
CCCCn1nnnc1C(c1cccc2ccccc12)N1CCC2(CC1)C(=O)NCN2c1ccccc1 (stereo not drawn),?,nt,-38%,18µM*,-5%,nt,15µM*,?,?,60%
COC(=O)C1=C(c2ccc(F)cc2OCc2ccccc2)C[C@@H]2CC[C@H]1N2C(=O)NCc1ccccc1OC,?,nt,0%,?,-25%,nt,?,-13%,?,1%
ClCCN(CCCl)c1ccc(-n2cnc3c(Cl)ncnc32)cc1,nt,nt,16µM*,4%,2%,nt,nt,nt,nt,nt
Cc1ccccc1O,i,22%,-7%,?,-7%,0%,nt,nt,nt,nt
COc1cc2c(cc1OC)[C@@H]1C(=O)c3ccc4c(c3OC1CO2)CC(C(C)C)O4 (stereo partly drawn),nt,0.1µM*,nt,nt,nt,8.9µM*,nt,nt,nt,nt
O=c1[nH]c2ccccc2n1C1CCN(C(c2cccc3ccccc23)c2nnnn2Cc2ccccc2)CC1 (stereo not drawn),?,nt,?,16µM*,-23%,nt,6.5µM*,-7%,?,2%
Nc1ccccc1-c1ccccc1,nt,32%,nt,nt,nt,5%,nt,nt,nt,nt
CCC1C(c2cc(OC)c(OC)c(OC)c2)c2cc3c(cc2OC1N1CCCC1)OCO3 (stereo not drawn),?,nt,-5%,10µM*,-9%,nt,?,-17%,?,-13%
O=c1[nH]c2ccccc2n1C1CCN(C(c2cc3ccccc3o2)c2nnnn2Cc2ccccc2)CC1 (stereo not drawn),nt,nt,20µM*,?,6%,nt,nt,nt,nt,nt
Fc1cccc(-c2ccc3c(c2)CN(C(=S)NCCc2ccccc2)Cc2cnnn2-3)c1,i,nt,-31%,11µM*,-1%,nt,?,-29%,?,-7%
